Sampled rows, rich in hits. Any-hit rate of the full collection: about 2.9%.
ADAM10 inh: human ADAM10 inhibitors, primary screen, biochemical, QFRET, HTS; Disintegrin and metalloproteinase domain-containing protein 10 (Homo sapiens), O14672; recombinant ADAM10, EDANS/DABCYL FRET peptide cleavage, 3 h; inhibition, % at 7 µM; actives 0.62% (n = 370,000);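 active means inhibition above a per-campaign cutoff equal to the mean of compounds falling between control-based bounds plus 3 SD, cut at about 20% in these data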;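 further: 0% = DMSO wells while the 100% control is not disclosed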
Target sequence (O14672 214-748 limits assumed): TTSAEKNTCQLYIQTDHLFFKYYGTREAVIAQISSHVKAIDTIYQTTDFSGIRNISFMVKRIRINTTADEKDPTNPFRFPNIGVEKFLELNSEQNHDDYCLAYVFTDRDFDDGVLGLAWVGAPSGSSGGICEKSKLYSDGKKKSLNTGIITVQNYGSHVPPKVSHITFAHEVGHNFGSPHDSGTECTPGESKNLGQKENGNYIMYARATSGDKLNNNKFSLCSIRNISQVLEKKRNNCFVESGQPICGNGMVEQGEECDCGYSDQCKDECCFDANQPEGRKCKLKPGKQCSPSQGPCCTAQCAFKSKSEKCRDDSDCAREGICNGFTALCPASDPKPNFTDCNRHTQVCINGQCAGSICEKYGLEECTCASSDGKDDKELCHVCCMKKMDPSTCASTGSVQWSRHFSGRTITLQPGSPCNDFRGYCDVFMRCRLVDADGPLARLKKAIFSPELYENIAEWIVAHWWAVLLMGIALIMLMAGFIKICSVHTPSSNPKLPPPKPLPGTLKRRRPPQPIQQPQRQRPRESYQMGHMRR
PLC-beta3 inh: human PLC-beta3 inhibitors, primary screen, biochemical, fluorescence; 1-phosphatidylinositol 4,5-bisphosphate phosphodiesterase beta-3 (Homo sapiens), Q01970; Purified PLC-beta3, fluorogenic substrate; inhibition, % at 12.2 µM; actives 0.18% (n = 370,000); AID 720704, 2013; in the data active means inhibition above about 11%;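 further: 0% = median of compound wells on plate and 100% = full blocker control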
ADAM17 inh: ADAM17 inhibitors, primary screen, biochemical, QFRET; recombinant ADAM17, EDANS/DABCYL FRET peptide cleavage; actives 0.83% (n = 370,000); inhibition, % at 6.95 µM;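 active means inhibition above the mean of compounds lying between control limits plus 3 SD, set per campaign, cut at about 8.5% in these data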;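 further: 0% = DMSO-only wells as the low control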
proKLK7 act: proKLK7 zymogen activators, primary screen, biochemical, fluorescence intensity; Kallikrein-7 (Homo sapiens), P49862; purified proKLK7, EDANS-DABCYL substrate fluorescence; 100% is mature enzyme control, 0% vehicle; activation, % at 7 µM; actives 0.9% (n = 370,000);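 active means activation above the mean of all tested compounds plus 3 SD, computed per campaign excluding outliers beyond control limits, cut at about 13% in these data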
PLC-gamma1 inh: PLC-gamma1 enzyme inhibitors, primary screen, biochemical, fluorescence, purified enzyme | fluorogenic substrate | inhibition, % at 12.2 µM | actives 0.84% (n = 370,000) | AID 720700, 2013; in the data active means inhibition above about 9.5%
proKLK7 act conf: proKLK7 zymogen activators, confirmation, biochemical, fluorescence intensity, triplicate. shares compounds with proKLK7 act. purified proKLK7, EDANS-DABCYL substrate fluorescence; scaled: vehicle 0, mature enzyme 100. activation, % at 7 µM. actives 68% (n = 3,200);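 active means activation, as change over the incubation, above the mean of all tested compounds plus 3 SD, cut at about 13% in these data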
EDANS-DABCYL int: EDANS-DABCYL substrate optical interference, artefact control for kallikrein-7 zymogen activator project, biochemical, fluorescence intensity, high throughput; shares compounds with proKLK7 act; no enzyme, 4 h; solvent 0%, active enzyme control 100%; activation, % at 7 µM; actives 80% (n = 3,200); AID 686952, 2013;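 active means activation above the all-compound mean plus 3 SD, ignoring values outside control-based bounds, cut at about 4.8% in these data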;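 further: value is the 4 h activation minus the activation read at time zero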
Numbers without * were called inactive; i = inactive; · = not tested or not shown.

SMILES | ADAM10 inh | PLC-beta3 inh | ADAM17 inh | proKLK7 act | PLC-gamma1 inh | proKLK7 act conf | EDANS-DABCYL int
O=c1oc2c(CN3CCOCC3)c(O)ccc2c2c1CCCC2 | i | i | i | 52* | i | 69* | 64*
Nc1ccccc1C(=O)Nc1nccs1 | i | i | i | 50* | i | 14* | 16*
COc1ccc2c(c1)[C@]1(C(=O)N2C)C2=C(CCCC2=O)Oc2cc(C)oc(=O)c21 | 2 | 4 | -1 | 1 | 5 | · | ·
CCN(CC)Cc1c(O)c(Cl)cc2c(C)c(C)c(=O)oc12 | i | i | i | 58* | i | 66* | 83*
COc1ccc(C2(OC)Oc3cc(OC)ccc3C(=O)C2(O)OC)cc1 (stereo not drawn) | -13 | i | -2 | 0 | i | · | ·
COc1cc(OC)c(NC(=O)CCNS(=O)(=O)c2ccc3c(c2)oc(=O)n3C)cc1Cl | -1 | 3 | -1 | 0 | 1 | · | ·
COc1cccc(-c2cnc3c(NC(C)=O)cc(-c4ccsc4)cn23)c1 | -52 | -51 | -15 | 0 | -39 | · | ·
CCOC(=O)c1cc2c(=O)n3ccccc3nc2n(CCCOC)c1=NC(=O)C(C)(C)C | i | i | i | 22* | i | 15* | 15*
CN1CCN(c2ccccc2NC(=O)c2ccc(-c3cccc(Cl)c3)o2)CC1 | 3 | -52 | 3 | -3 | -30 | · | ·
CC(NC(=O)c1ccco1)C(=O)N1CCN(c2cccc(C(F)(F)F)c2)CC1 (stereo not drawn) | -7 | -4 | 1 | 0 | 3 | · | ·
Cc1ccc(S(=O)(=O)ON2C(=O)c3cccc4cccc(c34)C2=O)cc1 | -13 | -12 | -1 | 19* | -12 | -32 | 39*
CN(C)CCNc1ccc2ncn3c4ccc(O)cc4c(=O)c1c23 | -13 | i | -4 | 72* | i | 57* | 50*
CN1CCN(NC(=O)c2cc(-c3ccccn3)nc3ccccc23)CC1 | 5 | -2 | 0 | 0 | -4 | · | ·
COC(=O)COc1ccc(-c2ccccc2)cc1C=O | -109 | -160 | -32 | 14* | -151 | -12 | -16
O=C1Nc2ccc(S(=O)(=O)N3CCCC3)c3cccc1c23 | -215 | -499 | -75 | 5 | -354 | · | ·
CCOc1ccc2nc(NCCNC(=O)CC)c(C#N)cc2c1 | i | i | -172 | 29* | i | 40* | 44*
CC(C)(C)c1ccc(Cn2nnc3c(=O)[nH]c(C4CCCN(C(=O)Cc5cccs5)C4)nc32)cc1 (stereo not drawn) | 6 | -1 | 1 | 0 | 0 | · | ·
Nc1c(Cl)cc(Cl)cc1C(=O)OCC(=O)NC1CC1 | i | i | -479 | 22* | -401 | 36* | 33*
C=CCN1C(=O)[C@@H](CC(=O)NCc2cccs2)[C@]2(C(=O)OCC)CCCCC/C=C/12 | -2 | 0 | -1 | 0 | -1 | · | ·
CCNC(=S)NNC(=O)c1cccn(Cc2ccc(Cl)cc2)c1=O | -322 | -35 | -47 | 22* | -25 | 33* | 39*
Cc1c(Cc2ccccc2)c(=O)oc2cc(O)ccc12 | i | i | i | 88* | i | 71* | 80*
N=C(N)c1ccc(OCCCCCOc2ccc(C(=N)N)cc2)cc1 | -7 | 1 | -5 | 1 | 2 | · | ·
CC(C)(C)N1C(=O)c2ccccc2NC(=O)C1C(=O)NCCOc1ccccc1 (stereo not drawn) | -9 | -2 | 0 | 1 | -2 | · | ·

High-throughput results (PubChem)
